Measured values: PubChem BioAssay (Tox21)
Results filed as inconclusive are left out. A number with no mark means an inactive call. Active and inactive are the calls of the source. Calls follow the shape of the dose curve; as a rule, active = well fitted cell-killing curve with a large enough effect in the repeat runs; inconclusive = weak or mixed curves, or effect the other way; inactive = no such curve, though single readings can be large or run the other way.

Experiment: qHTS assay for identifying genotoxic compounds that show differential cytotoxicity against isogenic chicken DT40 cell lines with known DNA damage response pathways - wild type cell line (AID 743012); also: nearly all actives have a fitted effect of over 60% in size
Details: DT40 wild type chicken cells viability, CellTiter-Glo, 40 h; series mostly up to 68.4 µM; activity change, negative = cytotoxicity: at the top concentration
Description: U.S. Tox21 Program National Center for Advancing Translational Sciences [NCATS] NIH Chemical Genomics Center [NCGC] U.S. Environmental Protection Agency [EPA] National Institutes of Environmental Health Sciences [NIEHS] National Toxicology Program [NTP] U.S. Food and Drug Administration [FDA] Tox21 Assay Overview: DNA repair pathways play a critical role in cellular homeostasis by repairing DNA damage induced by endogenous processes and xenobiotics. Isogenic chicken DT40 cell lines deficient in different DNA repair pathways can be used to identify genotoxic compounds and aid in characterizing the nature of the DNA damage induced. Two DNA repair-deficient cell lines with disrupted genes, Rad54/Ku70 or Rev3, were used to screen the Tox21 10K compound library. Possible genotoxicity was based on the presence of a significant increase in cytotoxicity in one or more of the DNA repair-deficient cell lines compared to that observed in the parental DNA repair-proficient cell line. CellTiter Glo viability assay (Promega, Madison, WI) was used to measure cell viability in these cells after compound treatment. This assay includes the data from the wild type cell line.
Tox21 Assay Protocol Summary: 300 DT40 wild type cells in 5 uL/well were dispensed into white, solid-bottom 1536-well plates using a Multidrop Combi (ThermoFisher Scientific, Waltham, MA) dispenser. After the assay plates were incubated at 37 C/5% CO2 for approximately 0.5 hour, 23 nL of compounds dissolved in DMSO, positive controls or DMSO only was transferred into the assay plate by a pintool work station (Kalypsys, San Diego, CA). The assay plates were incubated at 37 C/5% CO2 for 40 hours. After 5 uL per well of CellTiter-Glo reagent was added into each well of the assay plates, the plates were incubated for 30 min at room temperature and the luminescence intensity of the plates was measured using a ViewLux (PerkinElmer, Shelton, CT) plate reader.
% is scaled to controls: 0 for no effect and ±100 for the full control effect; potency is read from the fitted curve at half-maximal effect.

Which “activity change, negative = cytotoxicity” value does the source give for `CCN(CC)C(C)C(=O)c1ccccc1` (stereo not given) here?
Its value is 17.3%.

Which “activity change, negative = cytotoxicity” value does the source give for `CC(N)=S` here?
Its value is 11.8%.

With `CCN(Cc1ccc(Cl)nc1)/C(=C/[N+](=O)[O-])NC` as the compound, how does the “activity change, negative = cytotoxicity” value read?
The value was 15.3%.

For `ClC(Br)Br`, which “activity change, negative = cytotoxicity” value is on record?
The value was -3.66%.

For `CCOP(=S)(OCC)SCSP(=S)(OCC)OCC`, which Potency is on record?
The Potency was 54.5 µM (active).

For `Cc1ccccc1CO[C@@H]1C[C@@]2(C(C)C)CC[C@]1(C)O2`, which Potency is on record?
The Potency was 43.3 µM (active).

With `c1cc[c]([Hg][c]2ccccc2)cc1` as the compound, how does the Potency read?
The Potency was 0.273 µM (active).

Which “activity change, negative = cytotoxicity” value does the source give for `CCC(Cl)[N+](=O)[O-]` (stereo not given) here?
The value was -0.294% [at 95 µM].

Which “activity change, negative = cytotoxicity” value does the source give for `CCCCP(CCCC)CCCC` here?
The value was -26.7%.

With `C=C(C)[C@@H]1CC=C(C=O)CC1` as the compound, how does the Potency read?
The Potency was 54.5 µM (active).

Which “activity change, negative = cytotoxicity” value does the source give for `COC(=O)c1ccccc1S(=O)(=O)NC(=O)Nc1nc(C)cc(C)n1` here?
Its value is 26.2%.

With `CCCCOP(=O)(O)OCCCC` as the compound, how does the “activity change, negative = cytotoxicity” value read?
Its value is 12.5%.

For `Cc1cnc[nH]1`, which “activity change, negative = cytotoxicity” value is on record?
Its value is 2.54%.

For `CN1CCN(C(=O)O[C@H]2c3nccnc3C(=O)N2c2ccc(Cl)cn2)CC1`, which “activity change, negative = cytotoxicity” value is on record?
Its value is 14.7%.

With `COC(=O)COc1ccc(Cl)cc1Cl` as the compound, how does the “activity change, negative = cytotoxicity” value read?
Its value is -10.6%.

Which “activity change, negative = cytotoxicity” value does the source give for `C[C@]12CC[C@H]3[C@@H](CC=C4C[C@@H](O)CC[C@@]43C)[C@@H]1CC[C@@H]2O` here?
The value was -23.5%.

With `COc1cc(OC)nc(NC(=O)NS(=O)(=O)c2ncccc2C(=O)N(C)C)n1` as the compound, how does the “activity change, negative = cytotoxicity” value read?
Its value is -3.86%.

For `O=c1oc2ccccc2c(O)c1C1CCCc2ccccc21` (stereo not given), which “activity change, negative = cytotoxicity” value is on record?
Its value is 0.597%.

For `N#CC(O)c1ccccc1` (stereo not given), which “activity change, negative = cytotoxicity” value is on record?
The value was 8.3%.

With `COc1ncc(F)c2nc(S(=O)(=O)Nc3c(F)cccc3F)nn12` as the compound, how does the “activity change, negative = cytotoxicity” value read?
The value was 24.7%.

With `C=CC1CC=CCC1` (stereo not given) as the compound, how does the “activity change, negative = cytotoxicity” value read?
Its value is -6.29%.

Which “activity change, negative = cytotoxicity” value does the source give for `O=C1OC(=O)C2C1C1(Cl)C(Cl)=C(Cl)C2(Cl)C1(Cl)Cl` (stereo not given) here?
The value was -0.879% [at 95 µM].

Which Potency does the source give for `CC(C)(C)C(=O)C(Oc1ccc(Cl)cc1)n1cncn1` (stereo not given) here?
Its Potency is 61.1 µM (active).

Which “activity change, negative = cytotoxicity” value does the source give for `CCC(C)(C)c1cc(-n2nc3ccccc3n2)c(O)c(C(C)(C)CC)c1` here?
The value was -9.83% [at 95 µM].

Which “activity change, negative = cytotoxicity” value does the source give for `CNCC(=O)c1ccc(O)c(O)c1` here?
Its value is -6.43%.

With `CC(C)[N+](=O)[O-]` as the compound, how does the “activity change, negative = cytotoxicity” value read?
Its value is -1.38%.

With `Cc1ncsc1CCCl` as the compound, how does the “activity change, negative = cytotoxicity” value read?
Its value is -3.21%.

Which “activity change, negative = cytotoxicity” value does the source give for `COP(N)(=S)Oc1ccccc1C(=O)OC(C)C` (stereo not given) here?
The value was 25%.

Which “activity change, negative = cytotoxicity” value does the source give for `NC(=O)O` here?
Its value is 0.614%.

With `CC(=O)CCc1ccc2c(c1)OCO2` as the compound, how does the “activity change, negative = cytotoxicity” value read?
Its value is 7.99%.

Which Potency does the source give for `CCOC(=O)N(C)C(=O)CSP(=S)(OCC)OCC` here?
The Potency was 30.6 µM (active).

Which “activity change, negative = cytotoxicity” value does the source give for `O=C(NCO)NCO` here?
The value was 13.6% [at 95 µM].

Which Potency does the source give for `CCOP(=S)(Oc1cnc(C(C)(C)C)nc1)OC(C)C` (stereo not given) here?
The Potency was 54.5 µM (active).

For `CC(Cl)(Cl)[N+](=O)[O-]`, which “activity change, negative = cytotoxicity” value is on record?
Its value is 0.224%.

Which Potency does the source give for `c1coc(-c2nc3ccccc3[nH]2)c1` here?
Its Potency is 54.5 µM (active).

With `Cc1cccc(C#N)c1` as the compound, how does the “activity change, negative = cytotoxicity” value read?
Its value is 8.74%.

For `CN(C)CCc1ccc(O)cc1`, which “activity change, negative = cytotoxicity” value is on record?
Its value is 17.2%.

With `O=C(CCN1CC1)OCC(CO)(COC(=O)CCN1CC1)COC(=O)CCN1CC1` as the compound, how does the “activity change, negative = cytotoxicity” value read?
The value was 24.9%.

For `COC(=O)C(c1ccccc1)C1CCCCN1` (stereo not given), which Potency is on record?
The Potency was “inactive”.

For `O=C1OC(c2ccc(O)c(S(=O)(=O)O)c2)(c2ccc(O)c(S(=O)(=O)O)c2)c2c(Br)c(Br)c(Br)c(Br)c21`, which “activity change, negative = cytotoxicity” value is on record?
The value was 6.98%.
